Assays:
Assay in all cases: DAPPL (digital affinity profiling via proximity ligation, sequencing); 10 mM Tris-HCl pH 7.5, 50 mM NaCl, 1 mM DTT, 4% glycerol, room temperature, 30 min; GST-TFs on glutathione beads, 16-mer random dsDNA library, 0.1% formaldehyde crosslink after washing; high values mean tight binding
FEV = biological target: T1, FEV (Homo sapiens, UniProt Q99581 1-238); conditions: protein: recombinant; tags: N-terminal GST; dsDNA, one strand shown
T1 sequence: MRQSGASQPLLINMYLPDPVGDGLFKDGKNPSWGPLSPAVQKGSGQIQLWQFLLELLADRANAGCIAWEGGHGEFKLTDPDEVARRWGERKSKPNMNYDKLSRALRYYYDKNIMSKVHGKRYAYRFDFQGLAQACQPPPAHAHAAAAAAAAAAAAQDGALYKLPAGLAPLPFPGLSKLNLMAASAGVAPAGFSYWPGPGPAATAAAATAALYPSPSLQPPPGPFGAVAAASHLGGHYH
In short: (§1)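 Binding signal is each hexamer's read frequency for a factor divided by its frequency in the tag-only sample. The factors were GST-fused human transcription factors from yeast, captured on glutathione beads, DNA-barcoded and pooled with that sample. Pools were incubated with 200 nmole of a random double-stranded 16-mer DNA library in Tris/NaCl/DTT/glycerol buffer at room temperature for 30 min, then washed, crosslinked with 0.1% formaldehyde, proximity-ligated with BsaI/T4 ligase (1 h, 37 °C), PCR-amplified and sequenced on an Illumina NextSeq500.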

ETV5 = ETV5 (Homo sapiens, UniProt P41161 1-510); conditions: protein: recombinant; tags: N-terminal GST; dsDNA, one strand shown
In short: as §1

HSF1 = HSF1 (Homo sapiens, UniProt Q00613 1-529); conditions: protein: recombinant; tags: N-terminal GST; chain copies: 3; dsDNA, one strand shown
In short: as §1

SPIC = biological target: T2, SPIC (Homo sapiens, UniProt Q8N5J4 1-248); conditions: protein: recombinant; tags: N-terminal GST; dsDNA, one strand shown
T2 sequence: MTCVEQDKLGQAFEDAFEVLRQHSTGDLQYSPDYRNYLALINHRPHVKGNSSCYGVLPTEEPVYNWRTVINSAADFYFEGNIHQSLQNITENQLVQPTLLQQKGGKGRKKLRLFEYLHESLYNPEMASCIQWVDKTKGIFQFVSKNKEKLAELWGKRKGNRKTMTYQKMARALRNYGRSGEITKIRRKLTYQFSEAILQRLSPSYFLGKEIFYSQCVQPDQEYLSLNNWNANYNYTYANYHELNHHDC
In short: as §1

ELF4 = ELF4 (Homo sapiens, UniProt Q99607 1-663); conditions: protein: recombinant; tags: N-terminal GST; dsDNA, one strand shown
In short: as §1

ELK4 = biological target: T3, ELK4 (Homo sapiens, UniProt P28324-2 1-405); conditions: protein: recombinant; tags: N-terminal GST; dsDNA, one strand shown
T3 sequence: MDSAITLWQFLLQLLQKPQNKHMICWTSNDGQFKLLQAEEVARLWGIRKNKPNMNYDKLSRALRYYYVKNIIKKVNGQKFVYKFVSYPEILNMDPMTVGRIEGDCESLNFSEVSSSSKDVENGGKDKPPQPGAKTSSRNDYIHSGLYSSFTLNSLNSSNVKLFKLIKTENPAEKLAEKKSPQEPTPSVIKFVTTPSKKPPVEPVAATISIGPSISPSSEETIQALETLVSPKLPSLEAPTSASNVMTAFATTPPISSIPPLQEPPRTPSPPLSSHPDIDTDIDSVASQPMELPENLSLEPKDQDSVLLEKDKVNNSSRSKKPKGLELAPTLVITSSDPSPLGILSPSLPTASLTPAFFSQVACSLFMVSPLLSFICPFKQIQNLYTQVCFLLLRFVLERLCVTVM
In short: as §1

ETV2 = biological target: T4, ETV2 (Homo sapiens, UniProt O00321 1-342); conditions: protein: recombinant; tags: N-terminal GST; dsDNA, one strand shown
T4 sequence: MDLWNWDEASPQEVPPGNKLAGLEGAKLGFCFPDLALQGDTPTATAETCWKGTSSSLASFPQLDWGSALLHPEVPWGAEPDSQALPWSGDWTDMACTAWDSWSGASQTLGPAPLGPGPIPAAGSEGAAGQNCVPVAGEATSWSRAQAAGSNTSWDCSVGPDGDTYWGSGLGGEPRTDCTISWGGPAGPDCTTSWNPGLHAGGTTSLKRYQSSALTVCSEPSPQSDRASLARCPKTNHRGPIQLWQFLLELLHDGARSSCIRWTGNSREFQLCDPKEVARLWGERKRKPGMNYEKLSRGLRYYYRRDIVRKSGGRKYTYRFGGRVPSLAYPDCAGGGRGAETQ
In short: as §1

ELF3 = biological target: T5, ELF3 (Homo sapiens, UniProt P78545 1-371); conditions: protein: recombinant; tags: N-terminal GST; dsDNA, one strand shown
T5 sequence: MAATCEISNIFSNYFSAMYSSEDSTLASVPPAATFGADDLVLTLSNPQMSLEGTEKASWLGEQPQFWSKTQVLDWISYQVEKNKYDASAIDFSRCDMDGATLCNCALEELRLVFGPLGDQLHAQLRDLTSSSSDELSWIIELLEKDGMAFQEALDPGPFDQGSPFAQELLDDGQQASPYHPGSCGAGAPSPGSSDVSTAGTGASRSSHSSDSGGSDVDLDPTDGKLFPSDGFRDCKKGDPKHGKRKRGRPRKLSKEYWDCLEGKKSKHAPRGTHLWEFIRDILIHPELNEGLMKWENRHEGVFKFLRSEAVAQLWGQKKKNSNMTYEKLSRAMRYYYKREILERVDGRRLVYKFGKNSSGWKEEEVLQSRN
In short: as §1

CRX = CRX (Homo sapiens, UniProt O43186 1-299); conditions: protein: recombinant; tags: N-terminal GST; dsDNA, one strand shown
In short: as §1

ETV1 = ETV1 (Homo sapiens, UniProt P50549 1-477); conditions: protein: recombinant; tags: N-terminal GST; dsDNA, one strand shown
In short: as §1

ERF = biological target: T6, ERF (Homo sapiens, UniProt P50548 1-548); conditions: protein: recombinant; tags: N-terminal GST; dsDNA, one strand shown
T6 sequence: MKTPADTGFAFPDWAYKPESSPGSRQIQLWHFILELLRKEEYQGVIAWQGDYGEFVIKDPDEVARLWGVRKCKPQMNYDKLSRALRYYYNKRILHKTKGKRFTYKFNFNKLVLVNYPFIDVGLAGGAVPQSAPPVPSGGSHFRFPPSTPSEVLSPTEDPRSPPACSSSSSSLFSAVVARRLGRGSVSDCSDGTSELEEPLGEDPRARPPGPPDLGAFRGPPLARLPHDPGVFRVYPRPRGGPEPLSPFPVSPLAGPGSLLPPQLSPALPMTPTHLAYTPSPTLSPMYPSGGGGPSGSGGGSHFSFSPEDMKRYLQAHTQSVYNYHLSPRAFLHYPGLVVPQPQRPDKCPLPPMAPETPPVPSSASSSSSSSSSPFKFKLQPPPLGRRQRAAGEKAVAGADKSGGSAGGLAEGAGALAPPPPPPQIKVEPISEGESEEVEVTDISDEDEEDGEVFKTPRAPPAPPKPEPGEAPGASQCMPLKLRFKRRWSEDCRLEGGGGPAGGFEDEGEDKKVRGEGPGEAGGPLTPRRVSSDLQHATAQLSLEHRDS
In short: as §1

ETV3L = biological target: T7, ETV3L (Homo sapiens, UniProt Q6ZN32 1-361); conditions: protein: recombinant; tags: N-terminal GST; dsDNA, one strand shown
T7 sequence: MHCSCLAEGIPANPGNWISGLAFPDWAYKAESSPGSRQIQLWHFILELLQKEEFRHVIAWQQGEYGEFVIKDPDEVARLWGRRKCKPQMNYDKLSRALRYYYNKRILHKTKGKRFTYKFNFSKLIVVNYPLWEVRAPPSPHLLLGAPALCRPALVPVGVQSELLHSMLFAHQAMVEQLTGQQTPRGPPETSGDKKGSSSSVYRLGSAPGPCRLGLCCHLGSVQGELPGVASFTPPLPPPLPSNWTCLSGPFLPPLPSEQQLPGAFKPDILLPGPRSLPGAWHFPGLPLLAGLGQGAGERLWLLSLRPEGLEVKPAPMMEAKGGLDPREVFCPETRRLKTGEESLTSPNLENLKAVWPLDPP
In short: as §1

ETS2 = biological target: T8, ETS2 (Homo sapiens, UniProt P15036 1-469); conditions: protein: recombinant; tags: N-terminal GST; dsDNA, one strand shown
T8 sequence: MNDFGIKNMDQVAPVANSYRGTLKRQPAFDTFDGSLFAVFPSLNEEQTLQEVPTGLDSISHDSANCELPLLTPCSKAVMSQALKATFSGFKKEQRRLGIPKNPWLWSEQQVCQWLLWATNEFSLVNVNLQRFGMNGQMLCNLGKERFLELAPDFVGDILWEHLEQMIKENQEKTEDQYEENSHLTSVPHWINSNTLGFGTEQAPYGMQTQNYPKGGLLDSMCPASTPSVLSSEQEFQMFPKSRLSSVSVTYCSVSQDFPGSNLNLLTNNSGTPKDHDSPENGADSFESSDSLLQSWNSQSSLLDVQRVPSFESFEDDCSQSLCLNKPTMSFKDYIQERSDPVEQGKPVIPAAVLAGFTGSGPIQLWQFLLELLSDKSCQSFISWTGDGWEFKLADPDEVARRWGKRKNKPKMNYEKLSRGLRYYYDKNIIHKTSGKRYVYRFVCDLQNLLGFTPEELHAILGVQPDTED
In short: as §1

SPDEF = biological target: T9, SPDEF (Homo sapiens, UniProt O95238 1-335); conditions: protein: recombinant; tags: N-terminal GST; dsDNA, one strand shown
T9 sequence: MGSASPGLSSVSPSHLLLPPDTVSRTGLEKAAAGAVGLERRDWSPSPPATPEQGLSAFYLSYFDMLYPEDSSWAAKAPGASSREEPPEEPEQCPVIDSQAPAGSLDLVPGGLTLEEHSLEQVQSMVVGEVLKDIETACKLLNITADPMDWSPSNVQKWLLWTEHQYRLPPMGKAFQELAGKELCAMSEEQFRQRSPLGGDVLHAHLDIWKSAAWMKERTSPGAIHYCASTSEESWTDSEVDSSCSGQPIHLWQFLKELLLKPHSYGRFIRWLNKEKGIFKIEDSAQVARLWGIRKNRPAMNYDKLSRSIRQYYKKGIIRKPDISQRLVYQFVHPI
In short: as §1

ETV7 = biological target: T10, ETV7 (Homo sapiens, UniProt Q9Y603 1-341); conditions: protein: recombinant; tags: N-terminal GST; dsDNA, one strand shown
T10 sequence: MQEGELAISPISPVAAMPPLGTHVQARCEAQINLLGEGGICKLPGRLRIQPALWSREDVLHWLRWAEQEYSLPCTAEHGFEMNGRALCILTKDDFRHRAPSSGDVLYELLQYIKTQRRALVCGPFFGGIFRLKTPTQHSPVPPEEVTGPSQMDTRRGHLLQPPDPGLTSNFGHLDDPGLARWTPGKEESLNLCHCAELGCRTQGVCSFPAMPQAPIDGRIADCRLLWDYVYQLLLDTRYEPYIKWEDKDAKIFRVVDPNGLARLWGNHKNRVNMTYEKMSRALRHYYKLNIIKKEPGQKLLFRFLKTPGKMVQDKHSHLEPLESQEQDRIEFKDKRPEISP
In short: as §1

ELF5 = biological target: T11, ELF5 (Homo sapiens, UniProt Q9UKW6-2 1-255); conditions: protein: recombinant; tags: N-terminal GST; dsDNA, one strand shown
T11 sequence: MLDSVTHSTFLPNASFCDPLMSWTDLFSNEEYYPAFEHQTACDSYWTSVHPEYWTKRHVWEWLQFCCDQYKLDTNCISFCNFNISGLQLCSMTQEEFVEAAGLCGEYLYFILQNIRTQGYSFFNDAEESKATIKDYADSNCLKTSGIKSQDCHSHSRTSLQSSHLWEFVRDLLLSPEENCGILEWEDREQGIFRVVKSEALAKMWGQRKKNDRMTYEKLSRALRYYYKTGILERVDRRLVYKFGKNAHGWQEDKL
In short: as §1

ETV3 = biological target: T12, ETV3 (Homo sapiens, UniProt P41162-2 1-143); conditions: protein: recombinant; tags: N-terminal GST; dsDNA, one strand shown
T12 sequence: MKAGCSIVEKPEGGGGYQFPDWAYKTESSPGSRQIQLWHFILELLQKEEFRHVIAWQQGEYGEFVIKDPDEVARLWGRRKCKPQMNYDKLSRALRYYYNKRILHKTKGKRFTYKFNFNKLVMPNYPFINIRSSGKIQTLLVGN
In short: as §1

ETV6 = ETV6 (Homo sapiens, UniProt P41212 1-452); conditions: protein: recombinant; tags: N-terminal GST; dsDNA, one strand shown
In short: as §1

Sequence of HSF1 (Q00613 whole entry): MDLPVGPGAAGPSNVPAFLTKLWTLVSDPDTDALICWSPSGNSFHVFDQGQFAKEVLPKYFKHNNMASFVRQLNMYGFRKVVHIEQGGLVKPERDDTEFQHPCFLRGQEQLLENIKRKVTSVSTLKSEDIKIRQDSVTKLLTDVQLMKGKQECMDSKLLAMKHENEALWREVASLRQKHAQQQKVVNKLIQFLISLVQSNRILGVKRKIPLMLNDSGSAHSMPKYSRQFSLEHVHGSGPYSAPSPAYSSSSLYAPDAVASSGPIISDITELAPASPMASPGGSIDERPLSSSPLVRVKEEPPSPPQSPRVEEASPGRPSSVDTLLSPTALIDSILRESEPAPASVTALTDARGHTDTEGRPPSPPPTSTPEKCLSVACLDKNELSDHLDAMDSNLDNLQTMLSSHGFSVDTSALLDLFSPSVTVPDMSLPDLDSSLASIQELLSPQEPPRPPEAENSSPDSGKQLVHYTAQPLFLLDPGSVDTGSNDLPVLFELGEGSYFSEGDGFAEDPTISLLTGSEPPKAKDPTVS
Sequence of ETV1 (P50549 whole entry): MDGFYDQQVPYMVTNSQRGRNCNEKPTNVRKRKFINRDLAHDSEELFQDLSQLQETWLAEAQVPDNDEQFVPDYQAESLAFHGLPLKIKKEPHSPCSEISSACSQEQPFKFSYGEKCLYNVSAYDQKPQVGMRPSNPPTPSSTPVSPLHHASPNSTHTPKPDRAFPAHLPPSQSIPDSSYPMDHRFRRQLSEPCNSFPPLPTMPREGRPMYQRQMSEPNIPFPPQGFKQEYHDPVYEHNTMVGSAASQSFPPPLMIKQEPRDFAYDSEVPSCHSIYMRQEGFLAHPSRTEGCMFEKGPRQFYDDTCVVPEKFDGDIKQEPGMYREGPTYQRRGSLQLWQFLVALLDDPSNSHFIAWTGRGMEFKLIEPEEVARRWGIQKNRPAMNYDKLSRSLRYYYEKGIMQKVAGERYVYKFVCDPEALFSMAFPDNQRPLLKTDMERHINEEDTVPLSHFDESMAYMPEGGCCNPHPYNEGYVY
Sequence of ELF4 (Q99607 whole entry): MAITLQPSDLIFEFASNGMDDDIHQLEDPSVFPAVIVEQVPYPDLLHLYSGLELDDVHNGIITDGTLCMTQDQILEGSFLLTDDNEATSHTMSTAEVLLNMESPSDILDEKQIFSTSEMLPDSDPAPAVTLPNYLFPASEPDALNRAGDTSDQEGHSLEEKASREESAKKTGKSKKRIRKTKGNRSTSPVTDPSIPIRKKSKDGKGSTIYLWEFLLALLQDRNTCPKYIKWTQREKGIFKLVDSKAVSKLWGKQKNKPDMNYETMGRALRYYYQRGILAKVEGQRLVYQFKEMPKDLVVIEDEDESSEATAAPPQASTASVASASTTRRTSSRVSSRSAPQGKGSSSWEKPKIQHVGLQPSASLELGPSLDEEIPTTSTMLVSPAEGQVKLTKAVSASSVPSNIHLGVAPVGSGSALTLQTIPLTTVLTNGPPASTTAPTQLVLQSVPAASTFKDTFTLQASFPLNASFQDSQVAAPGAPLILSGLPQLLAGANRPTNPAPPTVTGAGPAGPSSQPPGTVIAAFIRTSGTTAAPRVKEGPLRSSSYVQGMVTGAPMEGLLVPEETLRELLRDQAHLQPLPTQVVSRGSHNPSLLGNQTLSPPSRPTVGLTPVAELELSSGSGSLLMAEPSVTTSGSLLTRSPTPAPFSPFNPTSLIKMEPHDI
Sequence of CRX (O43186 whole entry): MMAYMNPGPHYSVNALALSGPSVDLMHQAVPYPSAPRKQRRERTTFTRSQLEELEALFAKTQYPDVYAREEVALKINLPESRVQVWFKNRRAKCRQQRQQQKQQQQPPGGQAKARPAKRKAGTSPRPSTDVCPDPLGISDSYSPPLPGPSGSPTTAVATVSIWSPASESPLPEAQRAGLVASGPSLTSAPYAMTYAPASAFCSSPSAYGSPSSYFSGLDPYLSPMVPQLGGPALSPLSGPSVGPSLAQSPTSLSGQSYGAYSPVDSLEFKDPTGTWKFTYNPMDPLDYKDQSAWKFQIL
Sequence of ETV5 (P41161 whole entry): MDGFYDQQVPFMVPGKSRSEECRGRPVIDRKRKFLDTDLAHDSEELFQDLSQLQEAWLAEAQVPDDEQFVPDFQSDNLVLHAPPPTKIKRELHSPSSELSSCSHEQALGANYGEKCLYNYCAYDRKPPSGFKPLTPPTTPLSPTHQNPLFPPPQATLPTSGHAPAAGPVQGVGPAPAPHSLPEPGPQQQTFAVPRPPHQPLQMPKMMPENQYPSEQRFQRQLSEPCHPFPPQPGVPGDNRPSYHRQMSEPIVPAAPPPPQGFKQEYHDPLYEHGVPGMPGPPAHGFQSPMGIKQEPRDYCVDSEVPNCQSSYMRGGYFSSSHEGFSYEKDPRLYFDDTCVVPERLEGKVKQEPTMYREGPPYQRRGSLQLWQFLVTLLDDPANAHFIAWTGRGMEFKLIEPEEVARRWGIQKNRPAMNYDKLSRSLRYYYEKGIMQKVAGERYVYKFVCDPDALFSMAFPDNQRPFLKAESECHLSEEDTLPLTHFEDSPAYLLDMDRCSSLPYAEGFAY
Sequence of ETV6 (P41212 whole entry): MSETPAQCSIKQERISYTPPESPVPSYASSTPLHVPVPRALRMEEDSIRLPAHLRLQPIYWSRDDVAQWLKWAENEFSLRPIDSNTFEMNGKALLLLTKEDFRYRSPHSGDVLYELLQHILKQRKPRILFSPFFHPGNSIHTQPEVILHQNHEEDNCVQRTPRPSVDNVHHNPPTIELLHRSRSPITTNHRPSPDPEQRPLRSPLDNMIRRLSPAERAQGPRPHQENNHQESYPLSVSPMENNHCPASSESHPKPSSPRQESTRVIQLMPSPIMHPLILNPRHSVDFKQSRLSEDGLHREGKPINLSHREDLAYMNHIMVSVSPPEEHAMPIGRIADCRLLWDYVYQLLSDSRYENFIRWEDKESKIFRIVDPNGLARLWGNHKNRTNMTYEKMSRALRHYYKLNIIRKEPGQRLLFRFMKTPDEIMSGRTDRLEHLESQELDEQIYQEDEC

TATAGC
binding signal (FEV): 1.19 fold enrichment (6-mer frequency, TF over GST control) | binding signal (ETV5): 1.37 fold enrichment (6-mer frequency, TF over GST control) | binding signal (HSF1): 1.17 fold enrichment (6-mer frequency, TF over GST control) | binding signal (SPIC): 1.31 fold enrichment (6-mer frequency, TF over GST control) | binding signal (ELF4): 1.15 fold enrichment (6-mer frequency, TF over GST control) | binding signal (ELK4): 1.29 fold enrichment (6-mer frequency, TF over GST control) | binding signal (ETV2): 1.13 fold enrichment (6-mer frequency, TF over GST control) | binding signal (ELF3): 1.27 fold enrichment (6-mer frequency, TF over GST control) | binding signal (CRX): 1.44 fold enrichment (6-mer frequency, TF over GST control) | binding signal (ETV1): 1.13 fold enrichment (6-mer frequency, TF over GST control) | binding signal (ERF): 1.24 fold enrichment (6-mer frequency, TF over GST control) | binding signal (ETV3L): 1.25 fold enrichment (6-mer frequency, TF over GST control) | binding signal (ETS2): 1.18 fold enrichment (6-mer frequency, TF over GST control) | binding signal (SPDEF): 1.18 fold enrichment (6-mer frequency, TF over GST control) | binding signal (ETV7): 1.19 fold enrichment (6-mer frequency, TF over GST control) | binding signal (ELF5): 1.13 fold enrichment (6-mer frequency, TF over GST control) | binding signal (ETV3): 1.2 fold enrichment (6-mer frequency, TF over GST control) | binding signal (ETV6): 1.15 fold enrichment (6-mer frequency, TF over GST control)

Source: publication PMC7862700, “An all-to-all approach to the identification of sequence-specific readers for epigenetic DNA modifications on cytosine”
